The values below come from PubChem BioAssay.

Calls of active or inactive are those of the source.

Assay [1] has as its system Plasmodium falciparum Sir2 (PF13_0152, Sir2A). Kind of assay: Plasmodium falciparum Sir2A binding compounds – biochemical, small-molecule microarray, 635 nm fluorescence, primary screen (AID 1098).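 Note: score merges spot fluorescence intensity with its signal-to-noise ratio.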 The note with it: fluorescence 635 nm, higher = more signal.
Assay [2] is described as follows: probe aDKK1 binding to arrayed compounds – biochemical, biotinylated probe, 635/667 nm fluorescence, primary screen (AID 1099).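 Note: score merges 667nm spot fluorescence with signal to noise across triplicate slides.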 The note with it: small-molecule microarray, higher = more signal.
The nature of assay [3]: probe aCHRDL2 binding to arrayed compounds – biochemical, biotinylated probe, 635/667 nm fluorescence, primary screen (AID 1100). The note with it: small-molecule microarray, higher = more signal.
Assay [4] in a line: change in splice reporter luminescence, either direction, cell-based, HEK293, spliceosome inhibition project, primary screen (AID 1101).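 Note: HEK293 cells carrying a splicing-competent luciferase reporter gene; test concentration not given here.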 The note with it: HEK293 splicing luciferase reporter, 24 h, higher = more signal, called active from +8 up or from −8 down. For orientation: In a reporter assay the amount or activity of a reporter protein is the signal.
The target in assay [5] is Fibroblast growth factor 10 (Homo sapiens) (UniProt O15520). The assay is described as follows: compounds binding fibroblast growth factor 10 – biochemical, small-molecule microarray, 635 nm fluorescence, primary screen (AID 1102). The note with it: FGF10 binding, fluorescence 635 nm, higher = more signal.
Chain of Fibroblast growth factor 10 (Homo sapiens) (O15520 whole entry, looked up): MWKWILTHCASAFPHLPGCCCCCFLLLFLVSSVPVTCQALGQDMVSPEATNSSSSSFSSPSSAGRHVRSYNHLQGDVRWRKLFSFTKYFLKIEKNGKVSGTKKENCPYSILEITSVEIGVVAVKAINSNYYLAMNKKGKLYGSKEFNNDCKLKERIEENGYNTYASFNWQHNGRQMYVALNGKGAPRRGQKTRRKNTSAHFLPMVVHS
Assay [6] has as its system glycogen synthase kinase-3 (GSK3A per assay name; protocol says GSK3B). The assay is described as follows: compounds binding glycogen synthase kinase-3 – biochemical, small-molecule microarray, 635 nm fluorescence, GSK3A, primary screen (AID 1103). Note: the record names both GSK3A and GSK3B. The note with it: fluorescence 635 nm, higher = more signal.
Assay [7] has as its target Epidermal growth factor receptor (Homo sapiens) (UniProt P00533). Kind of assay: compounds binding epidermal growth factor receptor – biochemical, small-molecule microarray, 635 nm fluorescence, primary screen (AID 1104).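 Note: score merges 667 nm emission intensity with spot signal to noise over triplicate slides.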 The note with it: EGFR binding, higher = more signal.
Assay [8] addresses Follistatin-related protein 3 (Homo sapiens) (UniProt O95633). Kind of assay: compounds binding follistatin-related protein 3 – biochemical, small-molecule microarray, 635 nm fluorescence, primary screen (AID 1105).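 Note: score merges emission near 667 nm and signal to noise per printed spot across three slides.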 The note with it: FSTL3 binding, higher = more signal.
The target of assay [9] is Dickkopf-related protein 1 (Homo sapiens) (UniProt O94907). The assay is described as follows: small molecules binding DKK1 protein – biochemical, small-molecule microarray, 635 nm fluorescence scan, primary screen (AID 1106).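 Note: score merges emission near 667 nm with signal to noise over three replicate slides.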 The note with it: higher = more signal.
Chain of Dickkopf-related protein 1 (Homo sapiens) (O94907 whole entry, looked up): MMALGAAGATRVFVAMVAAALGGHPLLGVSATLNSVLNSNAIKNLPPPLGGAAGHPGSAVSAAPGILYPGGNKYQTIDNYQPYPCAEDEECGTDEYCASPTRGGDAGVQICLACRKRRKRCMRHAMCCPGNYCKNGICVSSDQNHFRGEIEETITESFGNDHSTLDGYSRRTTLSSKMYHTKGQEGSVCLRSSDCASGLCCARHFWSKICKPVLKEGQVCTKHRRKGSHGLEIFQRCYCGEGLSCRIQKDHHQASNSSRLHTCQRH
For assay [10], the system named is Inhibin beta A chain (activin A). The assay is described as follows: small molecules binding activin A – biochemical, small-molecule microarray, 635 nm fluorescence scan, primary screen (AID 1107).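 Note: mouse activin A protein probed at 4.33 µg/mL on printed slides; score merges bound-protein fluorescence near 667 nm with spot signal-to-noise.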 The note with it: INHBA, higher = more signal.
Assay [11] has as its system Human papillomavirus type 1a protein E7 (residues 44-93). The assay is described as follows: small molecules binding HPV E7 44-93 – biochemical, small-molecule microarray, residues 44-93, 635 nm fluorescence, primary screen (AID 1108).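 Note: E7 fragment applied at 1 µg/mL in TBST for 1 h at 4 C; score combines spot fluorescence with its signal to noise ratio.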 The note with it: fluorescence 635 nm, higher = more signal.
Assay [12] in a line: hepatitis C replication reporter changes, two-sided – Huh7 cells, luciferase reporter, HCV replication inhibitor project, primary screen (AID 1109).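 Note: huh7 hepatoma cells harbouring a luciferase neomycin HCV replicon reporter; luciferase luminescence as measure of HCV replicon replication; test concentration not given here.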 The note with it: Huh7 HCV replicon luciferase reporter, 48 h; higher = more signal.
The target of assay [13] is Left-right determination factor 2 (Homo sapiens) (UniProt O00292). Kind of assay: small molecules binding LEFTY2 protein – biochemical, small-molecule microarray, 635 nm fluorescence scan, primary screen (AID 1110). The note with it: higher = more signal.
Chain of Left-right determination factor 2 (Homo sapiens) (O00292 whole entry, looked up): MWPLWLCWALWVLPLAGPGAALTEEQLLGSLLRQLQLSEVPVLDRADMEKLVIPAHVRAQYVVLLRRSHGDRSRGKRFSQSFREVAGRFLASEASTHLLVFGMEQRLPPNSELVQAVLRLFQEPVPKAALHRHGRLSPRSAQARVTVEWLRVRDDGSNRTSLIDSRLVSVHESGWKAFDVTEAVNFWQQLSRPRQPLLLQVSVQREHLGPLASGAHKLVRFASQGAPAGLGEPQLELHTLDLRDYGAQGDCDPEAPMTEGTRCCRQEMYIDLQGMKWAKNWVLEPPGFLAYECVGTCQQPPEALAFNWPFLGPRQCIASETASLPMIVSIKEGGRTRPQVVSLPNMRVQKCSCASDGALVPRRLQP
The target in assay [14] is Calmodulin-1 (Homo sapiens) (UniProt P0DP23). The assay is described as follows: small molecules binding calmodulin-1 with EGTA – biochemical, small-molecule microarray, Cy5-labelled CALM1, profiling panel (AID 1111).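 Note: labelled calmodulin applied in Tris saline Tween buffer holding calcium plus EGTA and DTT.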 The note with it: Cy5-CALM1 binding fluorescence, higher = more signal.
Assay [15] shares this target. The assay is described as follows: small molecules binding Ca-loaded calmodulin-1 – biochemical, small-molecule microarray, Cy5-labelled CALM1, plus calcium, artefact control for SMM control-protein annotation, profiling panel (AID 1112).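 Note: score merges spot fluorescence with signal to noise from triplicate slides.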 The note with it: Cy5-CALM1 binding fluorescence, higher = more signal.
Assay [16] can be described thus: probe aWnt5a binding to arrayed compounds – biochemical, biotinylated probe, 635/667 nm fluorescence, primary screen (AID 1113).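 Note: score merges 667 nm fluorescence intensity with signal-to-noise per printed feature.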 The note with it: small-molecule microarray, higher = more signal.
A short description of assay [17]: probe aShh binding to arrayed compounds – biochemical, biotinylated probe, 635/667 nm fluorescence, primary screen (AID 1114).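 Note: probe is biotin-labelled aShh protein from a stem cell growth factor screen; measures binding of labelled protein to compounds printed on the slide; score merges feature fluorescence at 667 nm with signal-to-noise.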 The note with it: small-molecule microarray, higher = more signal.
A short description of assay [18]: probe aNog binding to arrayed compounds – biochemical, biotinylated probe, 635/667 nm fluorescence, primary screen (AID 1115).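 Note: probe is biotinylated aNog protein used at 0.15 µg/mL for 1 h at 4 C; z-score combines 667 nm fluorescence of each spot with its signal to noise.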 The note with it: small-molecule microarray, higher = more signal.
Assay [19] concerns the target Torsin-1A-interacting protein 1 (Homo sapiens) (UniProt Q5JTV8). Kind of assay: compound microarray binding of lysate hLAP1 – cell lysate, small-molecule microarray, COS7 lysate, 635/667 nm fluorescence, primary screen (AID 1116). The note with it: 635 nm fluorescence, higher = more signal.
The target in assay [20] is Alpha-bungarotoxin (Bungarus multicinctus) (UniProt P60615). Kind of assay: compounds binding labelled alpha-BTX control protein – biochemical, small-molecule microarray, Alexa647 label, 635/667 nm fluorescence, artefact control for SMM control protein annotation, profiling panel (AID 1117). The note with it: alpha-BTX-A647 binding fluorescence, higher = more signal.
Chain of Alpha-bungarotoxin (Bungarus multicinctus) (P60615 whole entry, looked up): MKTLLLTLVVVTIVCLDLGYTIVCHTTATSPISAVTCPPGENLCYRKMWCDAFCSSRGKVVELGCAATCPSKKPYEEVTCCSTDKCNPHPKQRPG

Chain of Torsin-1A-interacting protein 1 (Homo sapiens) (Q5JTV8 whole entry, looked up): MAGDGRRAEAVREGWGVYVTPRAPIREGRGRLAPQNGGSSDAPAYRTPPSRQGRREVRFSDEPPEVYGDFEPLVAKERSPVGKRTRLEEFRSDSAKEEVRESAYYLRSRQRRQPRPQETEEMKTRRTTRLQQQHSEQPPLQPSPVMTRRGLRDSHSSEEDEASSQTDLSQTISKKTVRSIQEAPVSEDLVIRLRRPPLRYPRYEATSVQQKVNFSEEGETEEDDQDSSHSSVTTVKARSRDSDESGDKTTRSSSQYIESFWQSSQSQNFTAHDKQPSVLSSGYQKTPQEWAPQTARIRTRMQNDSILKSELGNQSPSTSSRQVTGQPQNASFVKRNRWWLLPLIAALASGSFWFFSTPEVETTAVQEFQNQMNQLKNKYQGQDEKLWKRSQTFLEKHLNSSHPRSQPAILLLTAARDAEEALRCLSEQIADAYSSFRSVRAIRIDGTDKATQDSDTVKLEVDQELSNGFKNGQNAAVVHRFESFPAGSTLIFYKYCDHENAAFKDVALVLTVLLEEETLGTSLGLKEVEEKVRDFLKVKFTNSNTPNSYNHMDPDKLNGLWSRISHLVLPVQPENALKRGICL
Chain of Epidermal growth factor receptor (Homo sapiens) (P00533 whole entry, looked up): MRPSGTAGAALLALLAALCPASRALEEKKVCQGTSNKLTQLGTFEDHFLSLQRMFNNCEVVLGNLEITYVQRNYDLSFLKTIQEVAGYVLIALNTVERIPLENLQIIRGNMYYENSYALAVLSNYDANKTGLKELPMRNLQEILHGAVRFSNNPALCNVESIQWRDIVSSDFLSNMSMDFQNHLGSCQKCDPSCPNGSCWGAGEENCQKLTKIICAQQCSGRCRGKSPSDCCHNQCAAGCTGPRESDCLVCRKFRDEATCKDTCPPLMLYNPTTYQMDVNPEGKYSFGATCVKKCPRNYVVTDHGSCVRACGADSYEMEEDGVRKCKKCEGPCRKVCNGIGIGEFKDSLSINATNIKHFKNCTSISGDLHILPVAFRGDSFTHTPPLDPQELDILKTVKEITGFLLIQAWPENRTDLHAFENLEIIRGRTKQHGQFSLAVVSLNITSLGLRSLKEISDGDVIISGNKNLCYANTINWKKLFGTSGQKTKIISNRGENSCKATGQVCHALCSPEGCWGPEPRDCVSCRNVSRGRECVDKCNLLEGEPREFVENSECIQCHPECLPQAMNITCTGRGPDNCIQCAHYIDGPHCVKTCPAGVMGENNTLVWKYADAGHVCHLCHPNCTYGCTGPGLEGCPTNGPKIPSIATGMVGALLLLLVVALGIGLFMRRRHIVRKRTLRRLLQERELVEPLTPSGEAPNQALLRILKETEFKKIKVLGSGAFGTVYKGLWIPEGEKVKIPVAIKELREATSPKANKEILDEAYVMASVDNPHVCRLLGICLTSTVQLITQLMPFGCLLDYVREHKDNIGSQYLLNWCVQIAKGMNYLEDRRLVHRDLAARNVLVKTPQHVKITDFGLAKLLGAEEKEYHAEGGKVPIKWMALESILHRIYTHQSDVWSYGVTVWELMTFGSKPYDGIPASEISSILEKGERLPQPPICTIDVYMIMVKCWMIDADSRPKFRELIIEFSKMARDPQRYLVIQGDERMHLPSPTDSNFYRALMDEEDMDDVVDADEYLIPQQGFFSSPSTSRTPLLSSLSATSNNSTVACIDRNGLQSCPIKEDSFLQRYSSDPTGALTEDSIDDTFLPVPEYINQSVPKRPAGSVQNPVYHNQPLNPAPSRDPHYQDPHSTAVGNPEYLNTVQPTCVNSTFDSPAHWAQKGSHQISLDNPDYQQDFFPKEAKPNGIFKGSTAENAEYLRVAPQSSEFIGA
Chain of Follistatin-related protein 3 (Homo sapiens) (O95633 whole entry, looked up): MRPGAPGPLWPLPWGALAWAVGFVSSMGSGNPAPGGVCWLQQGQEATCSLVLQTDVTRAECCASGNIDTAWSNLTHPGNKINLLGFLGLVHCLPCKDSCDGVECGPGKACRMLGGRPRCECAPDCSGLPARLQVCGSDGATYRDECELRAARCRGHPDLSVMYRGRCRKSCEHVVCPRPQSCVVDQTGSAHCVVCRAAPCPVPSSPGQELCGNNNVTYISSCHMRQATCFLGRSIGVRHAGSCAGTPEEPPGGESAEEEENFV

`O=C1NC(=O)C2C1C=CC(C(O)C(c1ccccc1)c1ccccc1)N2Nc1ccc(Cl)cc1Cl` (stereo not given): the composite z-score in assay [1] was 0.496; in assay [2] it was 0.824; in assay [3] it was 1.11; in assay [5], 0.554; in assay [6], 0.0932; in [7], -0.261. The composite z-score was 0.908 in [8]; -0.737 in assay [9]; 0.974 in assay [10]; 1.36 in assay [11]; -0.5 in assay [13]; 1.81 in assay [14]. The composite z-score stood at 0.625 in assay [15]; 0.065 in assay [16]; 0.234 in [17]; 1.41 in [18]; 0.343 in assay [19]; 0.503 in [20]. In addition, the z-score is 1.44 (inactive) in [4] and -1.75 in assay [12].
Consider `O=C1O[C@@H](c2ccccc2)[C@@H](c2ccccc2)N2[C@@H](c3ccccc3OCCO)[C@]3(C(=O)Nc4ccc(C#CC5=CCCCC5)cc43)[C@@H](C(=O)Nc3nc4ccccc4s3)[C@H]12`, for which the composite z-score was 1.5 in assay [1]; 0.0826 in assay [2]; -0.0401 in assay [3]; 1.32 in assay [5]; 1.29 in assay [6]; 0.463 in [7]. The composite z-score in [8] came out at 1.23; in assay [9], 0.619; in [10], 0.137; in assay [11] it was 1.4; in assay [13] it was 0.501; in assay [14] it was 1.32. Moreover, the composite z-score is 0.337 in assay [15]; -0.0084 in assay [16]; 0.356 in [17]; -0.167 in assay [18]; 0.705 in assay [19]; 1.32 in assay [20]. In addition, the figures for the z-score in [4] and in assay [12] were -0.459 (inactive) and -2.52, respectively.
As to `Cc1ccc(S[C@]2(C(=O)NCCN3CCOCC3)CC(=O)N(Cc3ccccc3Cl)[C@@H]2c2ccc(CO)cc2)cc1`, the composite z-score in assay [1] was 0.588; in [2] it was -0.123; in assay [3], 0.841; in assay [5], 1; in assay [6], -1.4; in [7] it was -0.342. The composite z-score in assay [8] was -0.51; in assay [9], -0.844; in [10] it was 0.425; in assay [11], 1.02; in assay [13], -0.989; in assay [14] it was -0.343. Also, the composite z-score is 0.148 in assay [15]; -0.12 in [16]; -0.0035 in assay [17]; -0.339 in assay [18]; 0.733 in [19]; -0.146 in assay [20]. In addition, the z-score is -1.38 (inactive) in assay [4] and -0.815 in assay [12].
With `CN1C(=O)C2C=CC(C(O)C3CC=CCC3)N(NC(=O)OC(C)(C)C)C2C1=O` (stereo not given), the composite z-score in assay [1] came out at 0.701; in assay [2] it was 0.0347; in [3], 0.16; in assay [5], 0.796; in assay [6], 1.12; in assay [7], 0.933. Further, the composite z-score in [8] stood at 1.23; in assay [9] it was 0.347; in assay [10], 1.03; in [11], 0.696; in [13], 0.46; in assay [14] it was 2.3. The composite z-score is 0.785 in assay [15]; -0.0539 in [16]; -0.195 in assay [17]; 0.55 in assay [18]; 1.84 in assay [19]; 1.3 in assay [20]. For the same compound, the z-score is 1.61 (inactive) in [4] and -0.0017 in assay [12].
Regarding `COc1ccc([Si](C)(C)[C@H]2[C@H](CCO)O[C@@]3(C(=O)N(Cc4ccc(N5C(=O)COc6ccccc65)cc4)c4ccccc43)[C@@H]2C)cc1`, the composite z-score in [1] is 0.0297; in [2], -0.0813; in [3], 0.812; in assay [5], -0.712; in assay [6] it was -1.01; in assay [7], -0.95. For the same compound, the composite z-score in assay [8] was -0.534; in assay [9], -0.297; in assay [10] it was -0.515; in [11], 0.49; in assay [13] it was -1.45; in assay [14] it was 0.471. The composite z-score is 0.601 in [15]; -0.147 in [16]; -0.153 in [17]; 0.201 in assay [18]; -0.373 in assay [19]; 0.11 in [20]. For the same compound, the z-score in [4] is -1.15 (inactive); in assay [12], -4.92.
Consider `CO[C@H]1O[C@H](CO)[C@@H](OC(=O)Nc2ccc(Br)cc2)[C@H](OC(=O)c2cc3ccccc3[nH]2)[C@H]1OC(=O)c1cc2ccccc2[nH]1`, for which the composite z-score in [1] is 1.23; in assay [2], 0.165; in [3] it was 0.24; in [5], 1.19; in assay [6], 1.28; in assay [7] it was 0.408. The composite z-score is 0.579 in [8]; 0.0104 in assay [9]; 0.227 in assay [10]; 0.823 in assay [11]; -0.132 in [13]; 1.87 in assay [14]. The composite z-score was 0.14 in assay [15]; 0.0775 in [16]; -0.262 in [17]; 0.121 in assay [18]; 0.926 in assay [19]; 0.353 in [20]. The z-score in assay [4] was -4.44 (inactive); in [12], -3.51.
